# The full list was thinned out, with hits kept by preference.
# Giardia FBPA inh – inhibitors of Giardia lamblia fructose-1,6-bisphosphate aldolase | A8B2U2 | purified Giardia FBPA | Potency, µM (series often up to 59.6 µM), for the others: at the top dose activity, negative = inhibition, most hits filed as inhibitors | 290,000 tested, 0.71% active; note: potency is the fitted concentration of half-maximal effect; % is set by controls: 0 for no effect and ±100 for the full control effect; nearly all actives have a fitted effect of over 55% in size
#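 Giardia FBPA (40 nM reagent) was preincubated 10 min at RT with compound (up to 57.5 uM final), then substrate plus GAPDH/TPI/NAD/arsenate coupling system with diaphorase/resazurin was added; resorufin fluorescence (525/598 nm) was read after 20 min.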
# LmPK inhibitor – LmPK (Leishmania mexicana) enzyme inhibition. 290,000 tested, 0.37% active. AID 1721. Potency, µM (top dose mostly 57.5 µM), inactives show at the top dose activity change, negative = inhibition, usual class: inhibitors. Q27686. purified LmPK, Kinase-Glo ATP luminescence, 1 h; note: potency is the fitted concentration of half-maximal effect; % is set by controls: 0 for no effect and ±100 for the full control effect
# Target sequence (Q27686 whole entry, looked up): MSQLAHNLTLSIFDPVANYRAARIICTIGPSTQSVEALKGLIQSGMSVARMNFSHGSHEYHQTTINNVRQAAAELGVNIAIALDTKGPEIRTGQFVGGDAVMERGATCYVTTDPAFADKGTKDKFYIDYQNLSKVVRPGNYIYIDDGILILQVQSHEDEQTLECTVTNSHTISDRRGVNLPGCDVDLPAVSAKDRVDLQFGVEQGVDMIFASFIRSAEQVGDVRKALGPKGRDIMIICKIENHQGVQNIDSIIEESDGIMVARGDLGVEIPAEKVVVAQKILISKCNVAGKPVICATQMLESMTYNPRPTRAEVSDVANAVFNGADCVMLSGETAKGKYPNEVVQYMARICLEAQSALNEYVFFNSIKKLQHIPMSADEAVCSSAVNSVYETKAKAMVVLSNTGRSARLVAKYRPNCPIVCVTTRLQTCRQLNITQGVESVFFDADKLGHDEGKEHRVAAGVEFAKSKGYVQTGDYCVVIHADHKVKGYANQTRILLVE
#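 0.1 nM LmPK, 0.5 mM PEP, 0.1 mM ADP; 50 mM imidazole pH 7.2, 7 mM MgCl2, 50 mM KCl; 1 h RT. Kinase-Glo luminescence readout, normalized to no-enzyme (full inhibition) and uninhibited wells.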
# Cycloheximide cs – affects cycloheximide protein synthesis inhibition readout, counter-screen | max response, % | AID 2314 | 300,000 tested, 12% active | cell reporter, cycloheximide protein synthesis inhibition counterscreen; in the data active = max response mostly above about 13%, no sharp cut-off; inactive = mostly below about 14%; note: read at 38.3 µM for the half of the compounds with a filed dose; 0% is about no effect
# Shiga inhibitor – Shiga toxin inhibition; Vero cells, Shiga toxin protein synthesis inhibition reporter; inhibition, % at 38.7 µM; 290,000 tested, 9.2% active; in the data active = inhibition mostly above about 28%, no sharp cut-off; inactive = mostly below about 43%; note: 0% is about no effect
# Sm TGR block – S. mansoni TGR enzyme inhibition | Q962Y6 | purified TGR, DTNB reduction, TNB absorbance 405 nm | Potency, µM (top dose mostly 114 µM), without a hit: at the top dose activity change, negative = inhibition, hits mostly inhibitors | 360,000 tested, 3% active; note: potency is the fitted concentration of half-maximal effect; % is set by controls: 0 for no effect and ±100 for the full control effect; nearly all actives have a fitted effect of over 60% in size
#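 First, TGR (20 nM dispensed) and NADPH were mixed with compound. Second, a 15 min room-temperature incubation followed. Third, further NADPH and then DTNB were added to start the reaction. Finally, TNB absorbance was monitored kinetically.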
# TbPYK inhibitor – inhibitors of Trypanosoma brucei pyruvate kinase. Q57TT1. TbPYK enzyme, Kinase-Glo Plus ATP luminescence, 45 min. Potency, µM (highest dose often 76.8 µM), inactives show at the highest dose activity, negative = inhibition, most hits filed as inhibitors. 410,000 tested, 0.12% active. AID 624173; note: potency is the fitted concentration of half-maximal effect; % is set by controls: 0 for no effect and ±100 for the full control effect; nearly all actives have a fitted effect of over 50% in size
#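 ADP (130 uM final) triggers the TbPYK reaction after compound addition; incubation is 45 min at room temperature. Kinase-Glo Plus is then added and luminescence imaged. Normalized data are fitted to concentration-effect curves.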
# Numbers without * were called inactive; u = inconclusive; x = no result given. Unless noted, calls come from the whole dose curve; as a rule, active = well fitted curve in the direction sought with a large enough effect; inconclusive = small, poorly fitted or top-dose-only effect, or another doubt; inactive = no such curve, though single readings can be large; an effect the other way counts as inactive or inconclusive.
SMILES,Giardia FBPA inh,LmPK inhibitor,Cycloheximide cs,Shiga inhibitor,Sm TGR block,TbPYK inhibitor
CC(=O)NC(c1ccco1)c1cc(Cl)c2ccccc2c1O (stereo not drawn),x,x,x,x,63µM*,2%
O=C(NCc1ccc(F)cc1)C1CCCN(S(=O)(=O)c2ccc(Br)s2)C1 (stereo not drawn),-2%,-1%,14,55*,0%,-5%
Cc1cc(Cl)ccc1OCc1n[nH]c(=S)n1C1CCCCC1,29%,13µM*,-1,16,0%,u
O=C(Nc1cccc(Cn2cccn2)c1)c1cc2c(s1)CCCC2,-24%,-15%,77*,143*,2%,-6%
O=C(Nc1nccs1)c1sc2cc(Cl)ccc2c1Cl,5%,0%,39*,63*,3%,-11%
O=[N+]([O-])c1cc(C=NN2CCCCCC2)ccc1Cl,x,x,x,x,x,-3%
CCC(Sc1nncn2c1cc1oc(C)cc12)C(=O)Nc1ccc(F)cc1 (stereo not drawn),x,x,x,x,-5%,-9%
O=S1(=O)C=C(SCCN2CCCCC2)c2ccccc21,2%,1%,26*,37*,-4%,5%
CCN(CC)CCCC(C)Nc1c2ccc(Cl)cc2nc2ccc(OC)cc12 (stereo not drawn),u,1%,-3,-11,u,x
CCCNC(=O)c1[nH]c(C)c(C(C)=O)c1C,21%,3%,6,4,0%,0%
CN1CC(=O)Nc2ccccc2C1=O,13%,7%,-5,-12,5%,5%
CCCn1c(=O)c(C(=O)Nc2ncccc2O)c(O)c2ccccc21,u,-2%,1,9,-27%,-2%
COc1cc(/C=C2\C(=O)ON=C2c2ccccc2)cc(Cl)c1O,-22%,-5%,8,12,7.1µM*,-4%
CC(OC(=O)COc1ccccc1)C(=O)NC1CCCC1 (stereo not drawn),x,x,x,x,22µM*,-7%
CCCCCN1CN(S(=O)(=O)c2cccs2)c2nc3ccccc3nc21,-6%,7%,16*,28,4%,4%
O=C(CCNS(=O)(=O)c1cccc2nsnc12)Nc1ccc2c(c1)OCCO2,-11%,3%,24*,43,-31%,-7%
CC(=O)Oc1ccc(C(=O)Nc2ccc3c(c2)OCCO3)cc1,-4%,u,26*,x,0%,-5%
COc1ccc(CC(NC(C)=O)C(=O)N2CCN(C(=O)Nc3ccc(Cl)cc3)CC2)cc1OC (stereo not drawn),1%,-1%,14*,44,-1%,-3%
Cc1ccc(NC(=O)C2CCCN2S(=O)(=O)c2cccc3cccnc23)cc1C (stereo not drawn),x,x,x,x,4%,-10%
O=C(CN1C(=O)S/C(=C\C=C\c2ccccc2)C1=O)N1CCCCC1,x,-9%,-3,-2,-20%,2%
O=C(NCCS(=O)(=O)N1CCN(c2ccccc2F)CC1)C(c1ccccc1)c1ccccc1,x,x,x,x,-1%,6%
O=C(Cn1nc(CNc2ccc(Br)cc2)[n+]2c1CCCCC2)c1ccc([N+](=O)[O-])cc1,-6%,3%,7,1,50µM*,-6%
Cc1cccc(-c2noc(-c3ccc(NCc4ccccc4)c([N+](=O)[O-])c3)n2)c1,x,x,x,x,-4%,1%
COc1ccccc1OCC(=O)N(Cc1ccco1)Cc1ccccc1F,x,x,x,x,-8%,-2%
O=C(Cc1ccc(S(=O)(=O)N2CCCC2)s1)Nc1nc2c(s1)CCCC2,-15%,8%,28*,46*,-23%,-4%
SMILES,Giardia FBPA inh,LmPK inhibitor,Cycloheximide cs,Shiga inhibitor,Sm TGR block,TbPYK inhibitor
Clc1ccccc1OCc1nc(-c2ccccn2)no1,-6%,u,33*,70*,-2%,-3%
Cc1ccc(N2CCN(C(=O)c3nn(C)c4c3CSc3ccccc3-4)CC2C)cc1 (stereo not drawn),x,x,x,x,4%,3%
COC(=O)Nc1sc2c(c1C(=O)N1CCOCC1)CCC(C)C2 (stereo not drawn),-27%,-10%,-2,5,45µM*,-1%
CC1(C(=O)Nc2nc3ccccc3s2)CC1(Br)Br (stereo not drawn),19%,2%,44*,94*,-14%,-7%
CCCC[C@H](CN(N=O)[C@@H](Cc1ccccc1)CN(C)N=O)N(CCc1ccccc1)N=O,-9%,3%,-1,-7,0%,2%
COc1ccccc1NC(=O)c1ccccc1NC(=O)c1ccccn1,x,x,x,x,-1%,2%
CCCOC1CCCN(C(=O)c2ccc3oc(C(C)C)nc3c2)C1 (stereo not drawn),x,-7%,38*,94*,6%,-7%
COCc1ccc(CN2CCc3c([nH]c4ccccc34)C2CC(C)C)o1 (stereo not drawn),-28%,10%,1,8,35µM*,-11%
COc1cc(NCCC(=O)c2cccs2)c(OC)cc1Cl,-8%,-5%,3,10,1.3µM*,u
COc1cccc(C(NC(C)=O)c2nc(-c3ccc(OC)nc3)cs2)c1 (stereo not drawn),x,x,x,x,x,-1%
O=C(Nc1ccc(N=Nc2ccccc2)cc1)c1cccc(Cl)c1,5%,2%,-1,0,1%,1%
CN(C)S(=O)(=O)c1cccc(NC(=O)Cn2cc(C(F)(F)F)cc(Cl)c2=O)c1,0%,4%,7,71*,3%,0%
CCCc1cc(=O)[nH]c(Nc2ccc3c(c2)OCCO3)n1,5%,1%,36*,42*,-2%,-6%
Cc1ccc(C(=O)NC(=S)Nc2cccc(-c3nc4ccccc4s3)c2)cc1,-1%,0%,27*,60*,-1%,-2%
COCCN(C(=O)c1cc(-c2ccco2)nc2ccccc12)c1c(N)n(Cc2ccccc2)c(=O)[nH]c1=O,x,x,x,x,x,-3%
Cc1ccc(CCNC(=O)CS(=O)Cc2nc(-c3ccccc3C)oc2C)cc1 (stereo not drawn),x,x,x,x,-23%,-1%
O=C(Nc1ccc(S(=O)(=O)NCc2ccco2)cc1)c1ccc(F)cc1,-1%,0%,28*,46*,-23%,0%
c1ccc2[nH]c(SCc3cn4ccccc4n3)nc2c1,-11%,-2%,20*,54*,-9%,-2%
CC(NC(=O)c1ccco1)C(=O)Nc1nccs1 (stereo not drawn),x,x,x,x,x,-3%
Cc1cc(Br)ccc1NC(=O)CN(C)C(=O)COc1cccc2c1OC(C)(C)C2,x,x,x,x,-24%,-1%
COc1ccc2[nH]c3ccccc3c2c1,-7%,0%,32*,58,0%,-5%
Cc1[nH]n(-c2ccccc2)c(=O)c1C=NCCc1ccccc1,0%,-1%,21*,66*,x,5%
CCOc1ccc(C(=O)Nc2cccc(-c3nc4cccnc4s3)c2C)cc1OCC,x,x,x,x,-5%,-1%
